Data as given in ChEMBL document CHEMBL3988442, “University of Dundee, Small-Polar-MMV Screening Library” (2021).
Among all 48,000 compounds or so, about 13,000 (27%) showed an effect of 50% or more. The list shows a part of the results.

The molecules below were run on Wolbachia pipientis (assay: Anti-Wolbachia Cell-Based Screen). Conditions: 5 µM.
Assay type: functional
Parameters: scale not given: in the data most compounds retested in dose-response had high values

Row | SMILES | Percent Effect [%]
1 | O=C(O)CC(O)(CC(=O)O)C(=O)O.O[C@@]1(c2ccccn2)CC[C@H]2CN(Cc3ccccn3)C[C@H]21 | 115.3
2 | Cn1cc(CN2CCC3(CC2)C(=O)Nc2ccccc23)cn1.O=C(O)C(F)(F)F | -7.765
3 | CSCCCN1CC[C@@]2(O)CCN(c3ncccn3)C[C@H]2C1 | -7.567
4 | Cc1cc(CN2CC[C@]3(C[C@@H](OCC(=O)N(C)C)CO3)C2)no1.O=C(O)C(F)(F)F | 25.8
5 | CN1CCC(c2cncc(N(C)C)n2)CC1 | 94.73
6 | CCc1noc(C(C)N2CCNCC2)n1 (configuration not stated) | 13
7 | CS(=O)(=O)NC[C@H]1OC[C@@H]2CN(Cc3cccnc3)CC[C@@H]21 | 117.5
8 | Cc1ccc(Cl)cc1-n1nnnc1C1(N2CCCC2)CCCCC1 | -13.17
9 | Cc1nc(CC(=O)N2CCCC(N(C)Cc3ccccc3)C2)cs1 (configuration not stated) | 124
10 | c1cc(CN2CCOC3(CCCC3)C2)no1 | -7.47
11 | Cc1nc(CC(=O)N(CCN2CCOCC2)Cc2ccco2)c(C)s1 | 5.284
12 | CCN(CC)C(=O)C1CCC2(CCNCC2)O1.Cl (configuration not stated) | -5.53
13 | CN1CCC2(COCc3cnc(-c4ccccc4)nc32)C1.O=C(O)C(F)(F)F (configuration not stated) | 9.461
14 | Cc1nc(CN2C[C@@H]3CN(C(=O)Cc4ccccn4)C[C@@H]3C2)cs1.O=C(O)C(F)(F)F.O=C(O)C(F)(F)F | 107.4
15 | O=C(NCCc1ccncc1)[C@H]1CC[C@@H]2[C@@H](CCN2C2CCC2)O1 | -5.975
16 | Cc1ccccc1-n1cc(C2=CCN(CCN3CCOCC3)CC2)cn1 | -7.999
17 | CN(Cc1nc(C2CC2)no1)C(=O)CN1CC(c2ccccc2)CC1=O (configuration not stated) | -16.31
18 | Cc1cccc(CN2CCN3C[C@H](Oc4cccnc4)C[C@H]3C2)n1.O=C(O)C(F)(F)F.O=C(O)C(F)(F)F.O=C(O)C(F)(F)F | -1.606
19 | CN1C(=O)C2(CCN(Cc3cccnc3)CC2)c2cccc(F)c21.Cl | 9.194
20 | CCNCCc1nc2cc(F)ccc2[nH]1.Cl | -10.45
21 | COCCN1CCC2(COCc3cnc(N(C)C)nc32)C1.O=C(O)C(F)(F)F (configuration not stated) | 1.083
22 | COCCN1CCO[C@H]2CN(Cc3cccc(C)n3)C[C@H]21.O=C(O)C(F)(F)F.O=C(O)C(F)(F)F | 106.4
23 | c1cncc(NCCNC2CCCNC2)c1 (configuration not stated) | 1.696

Row | SMILES | Percent Effect [%]
24 | O=C(O)C(F)(F)F.O=C(O)C(F)(F)F.c1cncc(CO[C@H]2CC[C@H]3[C@@H]2OCCN3C2CCOCC2)c1 | -9.441
25 | O=C(c1ccc[nH]1)N1CCCC2(CCCN2Cc2cccnc2)C1 (configuration not stated) | 22.1
26 | Cc1cccc(CN2C[C@@H](NC(=O)C3CC3)[C@H]3OCCC[C@H]32)n1.O=C(O)C(F)(F)F.O=C(O)C(F)(F)F | -26.04
27 | Cc1cc(C(=O)NCC(=O)N2CCOCC2)nn1C(C)(C)C | 90.04
28 | c1cc(CN2CCN(Cc3ccon3)C3(CCCCC3)C2)no1 | -15.56
29 | CCCN1CCN(C(=O)c2cnc(C)nc2)[C@H]2CS(=O)(=O)C[C@H]21 | -7.853
30 | COCC(=O)NC(C)Cc1cccc(OC)c1 (configuration not stated) | -11.91
31 | O=C(O)C(F)(F)F.O=C(O)C(F)(F)F.O=C(O)C(F)(F)F.c1ccc(CO[C@@H]2CO[C@@]3(CCN(Cc4ccccn4)C3)C2)nc1 | 19.79
32 | Cc1noc(C)c1CN1CC[C@@H]2O[C@@H](COCC3CC3)CC[C@@H]21.O=C(O)C(F)(F)F | -0.7071
33 | COCCN1C(=O)CC[C@@H]2[C@@H]1CCN2Cc1c(C)noc1C.O=C(O)C(F)(F)F | 103.6
34 | O=C(c1ccc2c(c1)COC2)N1CCC(Nc2ccccc2)CC1 | 5.047
35 | Cl.O=C(N1CCOCC1)N1CCCC2(CCCNC2)C1 (configuration not stated) | -22.36
36 | O=C(O)C(F)(F)F.O=C(O)C(F)(F)F.O=C(O)C(F)(F)F.c1cncc(CN2CCO[C@@H]3CN(Cc4ccoc4)CC[C@@H]3C2)c1 | -22.75
37 | Cc1noc(C)c1CN1C[C@@H]2CN(C(=O)c3cscn3)C[C@@H]2C1 | -4.527
38 | CN1CCN([C@@H]2CN(C(=O)c3ccnnc3)[C@@H]3CCCO[C@H]23)CC1 | -8.561
39 | O=C(c1cccnc1)N1CCO[C@@H]2CNC[C@@H]21 | 100.8
40 | O=C(C1CCCO1)N1CCC2(CC1)CNCCO2 (configuration not stated) | -5.383
41 | Cc1cccc(CN2C[C@@H]3COC[C@H](NS(C)(=O)=O)[C@@H]3C2)n1.O=C(O)C(F)(F)F.O=C(O)C(F)(F)F | 86.62
42 | CC1CN(CCc2ccncc2)CCO1 (configuration not stated) | 124.6
43 | CN(C)C(=O)CN1CCN(C(=O)Cc2csc(-c3ncccn3)n2)CC1 | -5.623
44 | COCC(=O)NC[C@H]1C[C@@H]2CCN1C[C@@H]2CN1CCc2ccccc21 | -6.803
45 | Cc1cnc(N2C[C@H]3CCN(CC4CC4)C[C@@H]3C2)nc1.O=C(O)C(F)(F)F | 6.173
46 | CNc1nc(C(=O)N2C[C@@H]3CCN(C)[C@@H]3C2)cs1 | 2.53

Row | SMILES | Percent Effect [%]
47 | Cl.Cl.Cn1cc(C(=O)NCc2cncc3c2CCNC3)cn1 | 102.3
48 | COCCN1CC[C@@H]2CN(Cc3cccnc3OC)C[C@@H]2C1.O=C(O)C(F)(F)F.O=C(O)C(F)(F)F | 130.6
49 | O=C(Cc1cccnc1)N1C[C@H]2CC[C@@H]1CN(Cc1ccc(F)cc1)C2 | 4.977
50 | O=C(CC1CCCC1)N1C[C@@H]2C[C@H]1CN2 | -37.69
51 | CCN1CCC2(CC1)CN(CCO)c1ccccc12 | -10.11
52 | CNc1ncccc1C(=O)N1CCN(C)C2(CCN(C)CC2)C1 | -3.315
53 | CCCn1ncc(CN2CCCC(C(=O)c3ccc(SC)cc3)C2)c1C (configuration not stated) | -6.021
54 | OCCN1CCN(Cc2cc3c(cc2Br)OCCO3)CC1 | 1.369
55 | COc1cc(N2CC[C@@H]3OCCN(C)[C@H]3CC2)ncn1 | 94.65
56 | CC(Cn1cccn1)NCCS(=O)(=O)c1ccccc1 (configuration not stated) | -1.056
57 | Cc1ccc(CC(=O)N2CCCN(Cc3nccn3C)CC2)cn1 | 118.2
58 | COCC1CC2(CCN(c3cc(OC)ncn3)CC2)CN1C(C)C.O=C(O)C(F)(F)F (configuration not stated) | 103.7
59 | Cc1nn(CCNC(C)Cn2ccnc2)c(C)c1Cl (configuration not stated) | -2.201
60 | O=C(O)C(F)(F)F.c1ccc(-c2ncc3c(n2)C2(CCN(CC4CC4)C2)COC3)cc1 (configuration not stated) | 6.483
61 | c1cncc(CN2CCC3(CCCN(c4nncs4)C3)C2)c1 (configuration not stated) | 3.767
62 | Cc1ncc2c(c1CNC(=O)C1(C)CC1)CCNC2 | -5.654
63 | CC(C)CN1CCC2(COCc3cnc(-c4ccccc4)nc32)C1.O=C(O)C(F)(F)F (configuration not stated) | 105.5
64 | O=C(O)C(F)(F)F.O=C(O)C(F)(F)F.O=C(O)C(F)(F)F.c1ccc(CN2C[C@@H]3CCCO[C@@H]3[C@H](Nc3ccccn3)C2)nc1 | -7.621
65 | Cc1cccc(CN2CC[C@@H]3[C@@H]2CCN3C(=O)c2cnoc2C)n1 | -2.884
66 | c1cc(CN2CC[C@H]3C[C@H](c4nc(C5CC5)cs4)O[C@@H]3C2)ccn1 | 0.1706
67 | COc1ccc2ncn(Cc3ncc[nH]3)c(=O)c2c1 | 121
68 | CN(C)CCN1CCN(Cc2cccs2)Cc2cccnc21.O=C(O)C(F)(F)F.O=C(O)C(F)(F)F.O=C(O)C(F)(F)F | 92.36
69 | CC(C)NC(=O)c1ccc2c(c1)C1(CCN(C)CC1)C(=O)N2.O=C(O)C(F)(F)F | 109.7

Row | SMILES | Percent Effect [%]
70 | Cc1noc(C)c1C(=O)N1CCC2(CC1)c1nc[nH]c1CCN2C | 14.77
71 | Cc1nc(CN2CCN(C(=O)Cc3cccc(Cl)c3)CC2)no1 | 6.745
72 | O=C(c1cnn2c1OCCC2)N1CCC2(CC1)OCCO2 | -3.54
73 | Cn1nc(-c2ccccc2)cc1[C@H]1CN2CC[C@H]1C[C@@H]2CNS(C)(=O)=O | 1.19
74 | COc1cc(CNC(C)Cn2cccn2)cc(OC)c1OC.Cl (configuration not stated) | -0.312
75 | O=C(C1CC(=O)N(c2ccccc2)C1)N1CCC2(CC1)OCCO2 (configuration not stated) | -2.385
76 | O=C(C1CCCCC1)N1C[C@@H]2CCNC[C@@H]21 | -27.82
77 | COCCNC(=O)[C@H]1C[C@@H]2CCN(Cc3ccncc3)C[C@H]2O1.O=C(O)C(F)(F)F.O=C(O)C(F)(F)F | 99.07
78 | Cc1cccc(CN2CCC3(CCN(c4cccnc4)C3=O)C2)n1.O=C(O)C(F)(F)F.O=C(O)C(F)(F)F (configuration not stated) | -4.819
79 | O=C(O)C(F)(F)F.O=C(O)C(F)(F)F.c1cc(CO[C@@H]2CN(Cc3ccoc3)[C@@H]3CCCO[C@@H]32)ccn1 | 101.1
80 | O=C(O)C(F)(F)F.c1ccc(NC[C@@H]2CCC[C@@H]3CN(Cc4cccnc4)C[C@@H]32)nc1 | 90.18
81 | COCC1CC2(CCN(Cc3ccccn3)CC2)CN1C(C)C (configuration not stated) | -12.67
82 | COc1cc(N2C[C@H]3CN(Cc4ccccn4)C[C@H]3C2)ncn1.O=C(O)C(F)(F)F | 127.8
83 | O=C(NCc1ccccn1)[C@@H]1COC[C@H]2CNC[C@H]21 | -0.4259
84 | CNC(=O)CN1CC[C@H]2CN(C(=O)c3ccc(C)nc3)C[C@H]2C1.O=C(O)C(F)(F)F | -24.07
85 | O=C(Nc1ccc(Cn2cccn2)cc1)N1CCC2(CC1)OCCO2 | -11.32
86 | CN(C)[C@@H]1CN(C(=O)Cc2ccccc2)[C@@H]2CCCO[C@H]12.O=C(O)C(F)(F)F | 100.5
87 | OCCCN(CCc1cccc(F)c1)C1CC1 | 110
88 | CC(c1ccc(F)cc1)N1CCN(Cc2ccc(C#N)cc2)CC1 (configuration not stated) | 26.99
89 | CNc1cc(C2CCCNC2)nc(C)n1.Cl.Cl (configuration not stated) | 69.51
90 | CNCc1cn(C[C@H]2C[C@@H]3CCN2C[C@@H]3C(=O)NC2CCCCC2)nn1 | -0.1027
91 | C[C@@H]1C[C@@H]2CCN(Cc3nccs3)C[C@H]2O1 | -21.98
92 | CN1CCN(c2ccc(CO)cc2F)CC1 | 13.78
